CF NFkB block = cystic fibrosis NF-kB activation inhibition; inhibition, % at 5 µM; hit rate 0.86% among 360,000; KKLEB NF-kB-GFP reporter, PAF-induced, GFP fluorescence overnight;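 active means at least 50% inhibition at 5 µM, scaled per plate between neutral and stimulator controls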;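 further: PAF is a Pseudomonas aeruginosa culture filtrate used as stimulus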
Peg3 prom inh = Peg3 promoter activity inhibition; HeLa PEG-Prom luciferase reporter, luminescence, overnight; inhibition, % at 20 µM; hit rate 1.7% among 360,000; AID 588405;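 active means inhibition of at least 50% at 20 µM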
HIF-2a inh = HIF-2a inhibition; 786-0 RCC cells HIF-2a reporter, luciferase luminescence, overnight; inhibition, % at 18.8 µM; hit rate 0.72% among 360,000;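 active means inhibition of the luminescence signal of 40% or more relative to plate controls, in a single-dose primary screen at 18.75 µM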
KKLEB cytotox = reduces viability of KKLEB cystic fibrosis airway cells | AID 602141 | activity change (cytotoxicity), % at 5 µM | KKLEB CF airway cells viability, ATPlite luminescence, overnight; hits give low values; cells stimulated with P. aeruginosa culture filtrate | hit rate 0.36% among 360,000;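 active means corrected activity change at or below -50% at 5 µM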
TWEAK Fn14 block = TWEAK-Fn14 signaling inhibition. TWEAK-stimulated Fn14 reporter cells, luciferase luminescence, 8 h. inhibition, % at 10 µM. hit rate 2% among 360,000. AID 1159606; in the data active means inhibition above about 50%
TROY NFkB inh = blocks TROY-dependent signaling in reporter cells. Q293 LMP1-TROYcd NF-kB luciferase reporter, 4 h. inhibition, % at 10 µM. hit rate 0.98% among 360,000. AID 1347056;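 active means compounds whose plate-normalised and pattern-corrected inhibition of the luciferase reporter signal at the single screening dose is 50% or more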
Mdm2-MdmX confirm = confirmation of inhibitors of human Mdm2/MdmX interaction, set 2 | shares compounds with HIF-2a inh | SaOS-2 split-luciferase Mdm2/MdmX complementation, luminescence | inhibition, % at 8 µM | hit rate 99% among 740 | AID 504601;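 active means mean inhibition of the luminescence signal across two replicates at or above 26 percent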
HIF-2a inh conf = confirmation of HIF-2a inhibitors | 786-0 RCC cells, HIF-2a luciferase reporter luminescence, overnight | hit rate 56% among 1,800 | inhibition, % at 18.8 µM | shares compounds with HIF-2a inh;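 active means mean inhibition across four replicates of at least 40 percent at the single tested concentration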
HIF-1a cs = HIF-1a inhibition counter-screen for HIF-2a hits. inhibition, % at 18.8 µM. shares compounds with HIF-2a inh. hit rate 72% among 1,800. MiaPaCa-2 HIF-1a luciferase reporter, desferoxamine, overnight;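 active means mean inhibition of the reporter signal across four replicates at the single tested dose of 50% or more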
Of the large screens only hits and unclear results are named; the others gave an inactive call (follow-up assays come after a bar, where shown). Rows were chosen to be rich in hits. Some 4% of all compounds tested hit in one or more screens of this group.

Cc1c(C)c2cc(Cl)c(OCC(=O)Nc3ccccn3)cc2oc1=O	none
CCOC(=O)C1=CN(Cc2ccco2)S(=O)(=O)NC1CC (configuration not stated)	none
Cc1cc(Br)cn2c(Cc3ccccc3)c(-c3cccc(Br)c3)nc12	none
Fc1ccccc1-c1nc(NC2CCCC2)c2ccccc2n1	none
Clc1ccccc1CN(Cc1ccccc1)c1ncnc2nc[nH]c12	none
COC(=O)CCn1nnc(-c2ccc(C(C)C)cc2)n1	HIF-2a inh 91, TWEAK Fn14 block 68, TROY NFkB inh 50 | HIF-2a inh conf 96 | HIF-1a cs 75
COCCNC(=O)[C@H](CSCc1ccccc1)N1Cc2ccccc2C1=O	HIF-2a inh 48 | HIF-2a inh conf inactive | HIF-1a cs inactive
COc1cccc(C(=O)NNC(=O)Cc2cccs2)c1	none
Cc1nc(NCc2ccco2)c2c(C)c(C)sc2n1	Peg3 prom inh 88 | Mdm2-MdmX confirm 101
COc1ccc(C2C(C#N)=C(N)Oc3cc(O)ccc32)cc1 (configuration not stated)	none
Cc1cc(Cl)n2nc(C)c(-c3ccc(Cl)cc3)c2n1	Peg3 prom inh 104, HIF-2a inh 66 | HIF-2a inh conf inactive | HIF-1a cs 100
Cc1c(C(=O)NCCCN2CCCC2=O)oc2ccc(S(=O)(=O)N3CCOCC3)cc12	none
CCC(O)(c1ccc(OC)cc1)C(CN1CCOCC1)c1ccccc1 (configuration not stated)	none
Cc1nc(SC(C)C(=O)NCC2CCCO2)c2cc(-c3ccccc3)sc2n1 (configuration not stated)	none | Mdm2-MdmX confirm 101
CCOc1ccc(NC(=O)Nc2ccc3c(c2)N(C)C(=O)CS3)cc1	none
O=C(NCC1CCCO1)c1c(O)c2cccc3c2n(c1=O)CC3 (configuration not stated)	none | Mdm2-MdmX confirm 71
C=CS(=O)(=O)N(Cc1ccccc1Br)[C@H](CO)CC(C)C	Peg3 prom inh 56, HIF-2a inh 41 | HIF-2a inh conf inactive | HIF-1a cs inactive
Cc1cc2c(cc1C)CSC(c1c(O)ccc3ccccc13)SC2	Peg3 prom inh 62, HIF-2a inh 79, TWEAK Fn14 block 75 | HIF-2a inh conf inactive | HIF-1a cs 99
CN(C)C(=O)/C(C#N)=C\c1cc(Br)c(Sc2ccc(Cl)cc2)o1	Peg3 prom inh 78, HIF-2a inh 57, TWEAK Fn14 block 88 | HIF-2a inh conf inactive | HIF-1a cs 103
CSc1ccccc1C(=O)OCC(=O)NC1CCCCCCC1	none
COc1ccc(Nc2cc(C)nc3ccc(OC)cc23)cc1	HIF-2a inh 42 | HIF-2a inh conf inactive | HIF-1a cs 57
Cc1ccc(Nc2nc(N)nc(CCl)n2)c(C)c1	CF NFkB block 83, KKLEB cytotox -72 | Mdm2-MdmX confirm 103
CSC(SC)=C(C#N)C(=O)c1ccccc1	Peg3 prom inh 99, HIF-2a inh 90, KKLEB cytotox -50 | HIF-2a inh conf 89 | HIF-1a cs inactive
O=C1C(Nc2ccccc2)=C(NS(=O)(=O)c2ccccc2)C(=O)c2ccccc21	none
CCN(CC)Cc1c(O)ccc2c1O/C(=C\C=C\c1ccccc1)C2=O	Peg3 prom inh 82, HIF-2a inh 66, TWEAK Fn14 block 63 | Mdm2-MdmX confirm inactive
COc1ccc(-c2cc3c(=O)n(CC(=O)NCCCN4CCC(N5CCCCC5)CC4)nc(C)n3n2)cc1	none | Mdm2-MdmX confirm 73

Source: PubChem
